Assay outcomes: PubChem BioAssay, National Center for Advancing Translational Sciences (NCATS)
HT1080 IDH1KD tx – qHTS for induction of synthetic lethality in tumor cells producing 2HG: qHTS for the HT-1080-IDH1KD cell line; AID 686971, 2013; 2% of 360,000 active; HT-1080 IDH1 knockdown viability, ATP luminescence, 48 h; Potency, µM (doses to about 46.1 µM), for the others: at the top dose activity, negative = toxicity, hits mostly cytotoxic;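 note: 0% = DMSO wells and -100% = cell-free medium wells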
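Luminescent ATP read-out (CellTiter-Glo, 10 min at room temperature) after 48 h compound exposure at 37 °C gave viability of IDH1-knockdown HT-1080 cells. Activity was normalised to DMSO and cell-free wells, then fitted as concentration-response curves.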
HT1080-NT tox – qHTS for induction of synthetic lethality in tumor cells producing 2HG: qHTS for the HT-1080-NT fibrosarcoma cell line. HT-1080-NT fibrosarcoma viability, CellTiter-Glo ATP luminescence, 48 h. Potency, µM (series often up to 46.1 µM), for inactives: at the top dose activity, negative = less viability, hits mostly cytotoxic. 1.6% of 360,000 active;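 note: NT is the 2HG producing partner of a matched IDH1 knockdown line; 0% = DMSO-treated cells and -100% = media-only wells without cells; nearly all actives have a fitted effect of over 55% in size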
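750 cells/well, RPMI + 5% FBS; 2 h settle, compound pin-transfer, 48 h at 37 degrees C. CellTiter-Glo 10 min RT, luminescence. Normalized to DMSO and media-only wells.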
KB-3-1 tox – qHTS assay for MDR1-selective chemotherapeutics: Primary screen using the parental adenocarcinoma cell KB-3-1. KB-3-1 viability, CellTiter-Glo ATP luminescence, 72 h. Potency, µM (titrated, usually from 46.1 µM), most hits filed as cytotoxic. 1.4% of 400,000 active. AID 1347075, 2019; note: nearly all actives have a fitted effect of over 60% in size
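Multi-concentration cytotoxicity screen in KB-3-1 cells grown in DMEM lacking phenol red with 10% FBS. After 72 h at 37 °C with compound, ATP-dependent luminescence was recorded.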
KB-V1 MDR tox – qHTS assay for MDR1-selective chemotherapeutics: Primary screen using the drug-selected MDR subline cells KB-V1 | KB-V1 MDR cells viability, CellTiter-Glo, 72 h | AID 1347076, 2019 | 3.4% of 400,000 active | Potency, µM (doses to about 46.1 µM), hits mostly cytotoxic; note: nearly all actives have a fitted effect of over 60% in size
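Potencies derive from concentration-effect curves fitted to normalized luminescence (CellTiter-Glo) of KB-V1 cells treated for 72 h at 37 degrees C in phenol-red-free DMEM containing 10% FBS.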
DT40 TDP1 no CPT – qHTS for Inhibitors of human tyrosyl-DNA phosphodiesterase 1 (TDP1): qHTS in cells in absence of CPT | DT40 Tdp1-/- hTDP1 cells, no CPT, ATP luminescence, 48 h | Potency, µM (highest dose often 46.2 µM), inactives show at the highest dose activity change, negative = growth inhibition, usual class: inhibitors | 15% of 420,000 active; note: nearly all actives have a fitted effect of over 55% in size
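A cellular qHTS used chicken DT40 cells lacking endogenous Tdp1 but carrying stably transfected human TDP1. Compounds were applied without camptothecin, and cell growth kinetics were judged by ATP-dependent luminescence after ≥48 hr.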
DT40 TDP1 CPT – qHTS for Inhibitors of human tyrosyl-DNA phosphodiesterase 1 (TDP1): qHTS in cells in presence of CPT | chicken DT40 Tdp1-/-;hTDP1 cells + 20 nM CPT, ATP luminescence, 48 h | Potency, µM (series often up to 46.2 µM), for the others: at the top dose activity change, negative = growth inhibition, most hits filed as inhibitors | 12% of 420,000 active | AID 686979, 2013; note: nearly all actives have a fitted effect of over 55% in size
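Chicken DT40 Tdp1-/- cells stably complemented with human TDP1 were seeded at 400 cells/well in medium containing 20 nM camptothecin, exposed to pin-transferred compounds, and grown at 37 °C for at least 48 hr. Viability was read as ATP luminescence.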
Active calls of the source: *; i = inactive; ? = inconclusive; / = not tested or not shown. This is a sample that favours compounds with a hit; in the whole collection about 19% have one here. Calls come from the whole dose curve; as a rule, active = well fitted curve in the direction sought with a large enough effect; inconclusive = small, poorly fitted or top-dose-only effect, or another doubt; inactive = no such curve, though single readings can be large; an effect the other way counts as inactive or inconclusive. Unless noted, % is set by controls: 0 for no effect and ±100 for the full control effect; potency is the fitted concentration of half-maximal effect.

SMILES | HT1080 IDH1KD tx | HT1080-NT tox | KB-3-1 tox | KB-V1 MDR tox | DT40 TDP1 no CPT | DT40 TDP1 CPT
CCc1cccc(C)c1NC(=O)c1cc2ccccc2o1 | / | / | i | i | 16µM* | 18µM*
COc1cc2c(cc1OC)C1(Nc3c-2c(Cc2ccccc2)nn3-c2ccccc2)C(=O)Nc2ccccc21 (configuration not stated) | ? | ? | ? | i | 23µM* | ?
COc1ccc(NC(=O)c2cc([N+](=O)[O-])ccc2NC(=O)CNCc2ccccn2)c(OC)c1 | ? | -21% | i | ? | 13µM* | ?
COc1cc(CCC(=O)NNC(=O)c2cccc(Cl)c2)cc(OC)c1OC | 5% | 5% | i | i | -3% | 14%
COC(=O)c1ccc(NC(=O)Nc2ccc(F)cc2)cc1 | -26% | -20% | i | i | 13µM* | 18µM*
CCOC(=O)Cc1c(C)nc2c(-c3cccc(Br)c3)c[nH]n2c1=O | ? | ? | i | i | 4.1µM* | 9.2µM*
Cc1ccc(-c2nsc(NC(=O)c3oc4cc(C)c(Cl)cc4c3C)n2)cc1 | / | / | / | / | -3% | -1%
O=C(CCl)N1CCN(S(=O)(=O)c2ccc3ccccc3c2)CC1 | ? | ? | ? | ? | 5.8µM* | 3.3µM*
CCn1cc(C(=O)N2CCCC(CO)(Cc3ccccc3C)C2)cn1 (configuration not stated) | 15% | 12% | i | i | 12% | -1%
CCCc1nc(NCC2CCCO2)c2nnn(Cc3ccccc3)c2n1 (configuration not stated) | -1% | 0% | i | i | ? | ?
COc1ccc(/C=N/N=C2/CC(C)(C)Cc3n[nH]c(=O)cc32)cc1 | 13% | 19% | i | i | -4% | ?
Cc1ccc(S(=O)(=O)N2CCC(N3CCC(C)CC3)CC2)cc1 | ? | 13% | i | ? | -3% | -22%
CCCCCC1CCC(C(=O)N2CCOCC2)CC1 (configuration not stated) | 24% | 10% | i | i | -15% | -2%
CCOc1cc(N2CCOCC2)c(OCC)cc1NC(=O)Cc1ccc(OC)c(OC)c1 | 1% | -1% | ? | 5.8µM* | 23µM* | ?
Cc1nc(NC(=O)c2cccc(-c3cc4ccccc4oc3=O)c2)ccc1Br | 8% | 20% | ? | ? | ? | -28%
C=CCn1cc(C(=O)OCC)c(=O)c2ccc(F)cc21 | -2% | -7% | i | i | 10% | -2%
O=C(Cc1c[nH]c2ccccc12)N/N=C/c1ccc(F)cc1 | -7% | -2% | i | i | 21µM* | 16µM*
CCc1ccc(CSc2nc(-c3ccccc3F)nc3c2Cc2c(CO)cnc(C)c2O3)cc1 | / | / | i | i | -22% | ?
COc1ccc(/C=N/NC(=O)c2nc(-c3ccccc3)cc(-c3ccccc3)n2)cc1 | -2% | -6% | i | i | 26µM* | ?
CNC(=S)N(Cc1cccs1)Cc1cc2cc(OC)c(OC)cc2[nH]c1=O | 0% | -5% | i | i | 18µM* | ?
O=C(NNC(=O)c1ccc2ccccc2c1O)c1ccccc1Cl | ? | -28% | i | i | 13µM* | ?
CCOC(=O)c1cc2c(=O)c3cc(C)ccc3oc2nc1C | 12% | 29% | i | i | 15µM* | ?
Cc1ccc(S(=O)(=O)C(CNC(=O)c2c(F)cccc2F)c2ccco2)cc1 (configuration not stated) | / | / | i | i | 23µM* | ?
COc1ccc(CN2C(=O)C(C)Oc3ccccc32)cc1 (configuration not stated) | 0% | -5% | i | i | ? | -1%
Cc1ccc(S(=O)(=O)N2CCOCC2)cc1C(=O)OCC(=O)Nc1ccc2[nH]c(=O)[nH]c2c1 | 2% | -3% | i | ? | -3% | -4%
SMILES | HT1080 IDH1KD tx | HT1080-NT tox | KB-3-1 tox | KB-V1 MDR tox | DT40 TDP1 no CPT | DT40 TDP1 CPT
C/C(Cl)=C/Cn1c(=O)c2c(nc(Br)n2Cc2ccccc2)n(C)c1=O | -2% | 3% | i | i | 21µM* | ?
O=C(NCc1cccs1)c1ccc2c(c1)N(Cc1cccc(F)c1)C(=O)c1ccccc1S2 | / | / | i | i | -27% | -18%
Cc1ccc(S(=O)(=O)N(CCO)Cc2cc3ccc(C)c(C)c3[nH]c2=O)cc1 | -20% | -19% | i | 16µM* | ? | ?
Cc1ccc(N(C(=O)CNC(=O)c2ccco2)C(C(=O)NC2CCCC2)c2ccncc2)c(C)c1 (configuration not stated) | 20% | 8% | i | i | 4% | 14%
CC#CCN(Cc1ccco1)C(=O)C1CCC(=O)N(CCc2cccc(F)c2)C1 (configuration not stated) | 7% | 13% | i | i | 15µM* | 21µM*
CC(C)(C)OC(=O)n1cc(C(=O)c2ccccc2O)cn1 | 9% | 7% | i | i | -17% | 3%
COc1cccc(CN(C)CC(=O)NCc2ccc(F)cc2)c1OC | 3% | 0% | i | i | -29% | -23%
O=C(c1ccc(S(=O)(=O)NCc2ccco2)cc1)N1CCN(c2ccc(F)cc2)CC1 | 0% | 1% | i | i | ? | ?
COc1ccc(C(C(=O)Nc2ccc(F)cc2)N2CCN(c3cccc(C(F)(F)F)n3)CC2)cc1 (configuration not stated) | -5% | -3% | i | i | ? | ?
Cc1ccc(O)c(-c2cc(C(=O)Nc3ccc(S(=O)(=O)N4CC(C)OC(C)C4)cc3)[nH]n2)c1 (configuration not stated) | -29% | ? | ? | ? | 23µM* | 26µM*
Cc1cc(C)n(-c2ncnc3sc4c(c23)CCCC4)n1 | -1% | ? | i | i | -5% | 3%
O=c1c(Cl)c(N2CCCCC2)cnn1-c1nc2ccccc2[nH]1 | ? | ? | ? | ? | 21µM* | ?
O=C(O)c1ccc(NC2=C(N3CCOCC3)C(=O)c3ccccc3C2=O)cc1 | 5% | -2% | i | i | ? | ?
CN(CCc1ccccn1)Cc1ccc(Cl)c(Cl)c1 | 2% | 7% | i | i | -6% | -1%
O=C(NC(=S)N(CCO)Cc1ccccc1)c1cc(Br)ccc1Cl | -6% | -4% | i | i | ? | ?
O=C(NCC1CCCCC1)c1cc(-c2cc(F)ccc2OCC2CCCO2)n[nH]1 (configuration not stated) | ? | ? | i | i | ? | 18µM*
